According to PubChem BioAssay AID720517 (National Center for Advancing Translational Sciences (NCATS), 2013):
Inconclusive results are not listed. A number with no mark means an inactive call. The source made the active and inactive calls. Calls follow the shape of the dose curve; as a rule, active = well fitted activation curve with a large enough effect; inconclusive = small, poorly fitted or top-dose-only effect; inactive = flat fitted curve, though single readings scatter.

Assay: qHTS for Inhibitors of Cell Surface uPA Generation: FP59 Counterscreen for Cherry-picked Compounds; as to activity (protection from FP59): 0% is about no effect
Conditions: FP59 anthrax toxin cytotoxicity counterscreen, cells; series mostly up to 115 µM; activity (protection from FP59): at the top concentration
Potency is read from the fitted curve at half-maximal effect.

| Compound | activity (protection from FP59) | Potency |
| --- | --- | --- |
| CC(=O)c1ccc(NC(=O)Nc2ccc(Br)cc2C)cc1 | -1.21% | – |
| Fc1ccc(N2CCN(c3nc(CN4CCOCC4)nc4scc(-c5ccccc5)c34)CC2)cc1 | 0.176% | – |
| CCn1nc(NS(=O)(=O)c2ccccc2)c2cc3cc(C)ccc3nc21 | -1.52% | – |
| COc1ccc(C(=O)NNC(=O)Cc2ccc(Cl)cc2)cc1 | -1.18% | – |
| CC(C)(C)OC(=O)C[C@@H]1C/C=C\C[C@@H](CC(=O)N(CCO)Cc2ccccc2)C(=O)N[C@H](Cc2c[nH]c3ccccc23)COC1=O | 2.68% | – |
| CCC(=O)N1CCC(NC(=O)Nc2ccc(OC(F)(F)F)cc2)CC1 | 0.228% | – |
| COc1ccc(C(=O)N2CCN(c3ccc(C(C)=O)cc3)CC2)cc1S(=O)(=O)N1CCCC1 | -1.46% | – |
| O=C(Cc1ccc(Cl)cc1)NC(=S)Nc1ccccc1O | 0.767% | – |
| COc1ccccc1C(=O)NCc1ccccc1 | -1.46% | – |
| COc1cc(C(=O)N/N=C(\Cc2ncc[nH]2)c2ccccc2)cc(OC)c1OC | -0.278% | – |
| CCCn1c(N)c(C(=O)CSc2nnc(C3CC3)n2Cc2ccccc2)c(=O)[nH]c1=O | -1.31% | – |
| CN(/N=C/c1cc(Cl)cc(Cl)c1O)C(=S)NC(C)(C)C | -1.39% | – |
| O=[N+]([O-])c1cccc(-c2noc(-c3cccs3)n2)c1 | -1.42% | – |
| CCN1CCN(C(c2ccccc2)c2nnnn2Cc2ccc3c(c2)OCO3)CC1 (stereo not given) | -1.55% | – |
| Fc1ccc(NC(=S)N2CCCC(c3ccccc3)=N2)cc1 | 1.8% | – |
| CCCCNC(=O)C1CCN(S(=O)(=O)c2c(C)noc2/C=C\c2ccc(OC)cc2)CC1 | -1.02% | – |
| CN(C)C(=S)Nc1ccc(S(=O)(=O)N2CCCCC2)cc1 | -1.13% | – |
| COc1cc(C(=O)Nc2nnc(C)s2)cc(OC)c1OC | -1.5% | – |
| C[C@H](O)[C@@H]1C(=O)N2CCc3ccc(-c4cccc(F)c4)cc3[C@@H]2C[C@@H]1N(C)C(=O)C(C)(C)C | 2.82% | – |
| O=C(Cc1ccc(Cl)cc1)c1c[nH]c(C(=O)NCCCn2ccnc2)c1 | -1.08% | – |

| Compound | activity (protection from FP59) | Potency |
| --- | --- | --- |
| Cn1nc(C(C)(C)C)c([N+](=O)[O-])c1C(=O)N1CCOCC1 | -1.4% | – |
| COc1ccc(C(=O)CC(=O)C(=O)Nc2ccccc2)cc1 | -1.24% | – |
| CC(C)C1Oc2ccccc2N(CC(=O)NC2CCCCC2)C1=O (stereo not given) | – | 58.5 µM (active) |
| COCCNC(=S)N(CCc1c(C)[nH]c2ccccc12)Cc1ccco1 | -1.09% | – |
| Cc1ccc(C(=O)NC(=S)Nc2ccc3[nH]c(=O)[nH]c3c2)c(C)c1 | -1.44% | – |
| O=C(c1ccccn1)C1CCCN(Cc2cn[nH]c2-c2cc3ccccc3o2)C1 (stereo not given) | -1.18% | – |
| Cc1nc(NC(=O)COC(=O)CCc2ccccc2)c(Cl)cc1Cl | -0.548% | – |
| COc1ccc2cc(CCNC(=O)c3ccc4c(c3)OCO4)c(=O)[nH]c2c1 | -1.1% | – |
| COCCN(C(=O)c1ccccc1OC)c1nnc(C)s1 | -1.25% | – |
| COc1cc2c(cc1OC)CN(C(=O)c1ccc(-c3ccccc3)cc1)CC2 | 1.17% | – |
| COc1ccc(C(c2sc3nc(C)nn3c2O)N2CCC(C(N)=O)CC2)cc1OC (stereo not given) | -1.58% | – |
| CCOC(=O)C1CCN(S(=O)(=O)c2c[nH]c(=O)[nH]c2=O)CC1 | -0.73% | – |
| Cc1ccnc(NS(=O)(=O)c2ccc(NC(=O)C3C4C=CC(C4)C3C(=O)O)cc2)n1 (stereo not given) | -0.562% | – |
| Cc1ccc(S(=O)(=O)NC(=O)Nc2nccs2)cc1 | -1.39% | – |
| CCOCCCn1c(SCC(=O)Nc2oc(C)c3c(C)n[nH]c(=O)c23)nc2ccccc2c1=O | -1.53% | – |
| COc1ccc(C(=O)CC2(C(=O)O)CCCCC2)cc1 | -1.5% | – |
| CCOC(=O)C1=C(CN2CCN(C(=O)c3ccco3)CC2)NC(=O)NC1c1ccccc1 (stereo not given) | -0.369% | – |
| CS(=O)(=O)Nc1cccc(C2=NN(S(=O)(=O)c3ccccc3)C(c3ccco3)C2)c1 (stereo not given) | -1.08% | – |
| Cc1cc(C)nc(NC(=O)CSc2nccc(C)n2)n1 | -1.55% | – |
| O=[N+]([O-])c1ccc(SCc2ccncc2)nc1 | -0.905% | – |
